In PubChem BioAssay (EPA / NIEHS):
Inconclusive results are not listed. Activity calls are given as the source filed them. How the source made its calls: active means hit-call score of the fitted dose curve at least 0.9, where 1 is the maximum; inconclusive means response in the unintended direction; inactive means score below 0.9.

What follows are compounds tested against human Vitamin D Receptor (VDR), VDR (gene 7421) (UniProt P11473) (assay: ATG_VDR_TRANS: Attagene TRANS-FACTORIAL HepG2 Assay for human Vitamin D Receptor (VDR) (AID 2283022)).
Outline: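 Multiplexed TRANS reporter in HepG2; 24 h treatment; reporter mRNA by RT-PCR plus capillary electrophoresis; upregulation scored relative to DMSO.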

human Vitamin D Receptor (VDR), VDR (gene 7421), sequence (P11473 whole entry, looked up): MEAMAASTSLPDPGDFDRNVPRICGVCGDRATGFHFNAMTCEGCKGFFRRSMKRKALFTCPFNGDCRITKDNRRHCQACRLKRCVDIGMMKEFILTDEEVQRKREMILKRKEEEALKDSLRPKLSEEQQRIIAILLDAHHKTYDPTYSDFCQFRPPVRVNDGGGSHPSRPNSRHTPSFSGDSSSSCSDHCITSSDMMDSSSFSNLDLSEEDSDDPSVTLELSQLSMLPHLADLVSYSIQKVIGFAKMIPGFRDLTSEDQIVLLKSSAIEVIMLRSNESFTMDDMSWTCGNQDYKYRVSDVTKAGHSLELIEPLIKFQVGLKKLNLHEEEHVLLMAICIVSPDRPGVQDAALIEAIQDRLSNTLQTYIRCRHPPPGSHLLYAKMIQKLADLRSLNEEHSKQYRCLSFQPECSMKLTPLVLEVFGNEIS

Row | Compound | outcome
1 | CSc1ccc(O)cc1C | inactive
2 | CCOC(OCC)OCC | inactive
3 | CCCCCCCC/C=C\CCCCCCCC(=O)OCC(O)CO (stereo unspecified) | inactive
4 | C[Si](C)O[Si](C)C | inactive
5 | CC(C)C(=O)OCc1ccccc1 | inactive
6 | CC(C)CC=C(C=O)c1ccccc1 | inactive
7 | Cc1ccc(O)cn1 | inactive
8 | CCOCOCC | inactive
9 | CN(N=O)C(=O)N[C@@H]1[C@@H](O)[C@H](O)[C@@H](CO)O[C@@H]1O | inactive
10 | CC1=CCC(=O)O1 | inactive
11 | CCc1cc(Cc2cc(CC)c(N)c(CC)c2)cc(CC)c1N | inactive
12 | CCCCCCCCCCCCCC[P+](CCCC)(CCCC)CCCC | inactive
13 | COCCOCCC[Si](C)(O[Si](C)(C)C)O[Si](C)(C)C | inactive
14 | COCCC(=O)OC | inactive
15 | CC1=CCC2C(=O)OC(=O)C2C1 (stereo unspecified) | inactive
16 | CN1CN(C)CN(C)C1 | inactive

Row | Compound | outcome
17 | O=C(c1ccccc1)c1ccc(Cl)cc1 | inactive
18 | O=C1c2ccccc2C(=O)c2c(Cl)cccc21 | inactive
19 | Cc1cc(=O)[nH]c(C(C)C)n1 | inactive
20 | CC(C)(C)c1cc(CCC(=O)OCC(COC(=O)CCc2cc(C(C)(C)C)c(O)c(C(C)(C)C)c2)(COC(=O)CCc2cc(C(C)(C)C)c(O)c(C(C)(C)C)c2)COC(=O)CCc2cc(C(C)(C)C)c(O)c(C(C)(C)C)c2)cc(C(C)(C)C)c1O | inactive
21 | Brc1ccccn1 | inactive
22 | CN(C)C(C)(C)CO | inactive
23 | CCCC(=O)OCC(COC(=O)CCC)OC(=O)CCC | inactive
24 | Oc1ccc2c(c1)CCC2 | inactive
25 | OCC1CCCO1 (stereo unspecified) | inactive
26 | Cc1cccc(C)n1 | inactive
27 | CC(C)(C)c1cc(Cc2cc(C(C)(C)C)c(O)c(C(C)(C)C)c2)cc(C(C)(C)C)c1O | inactive
28 | O=c1cccc[nH]1 | inactive
29 | N#Cc1ccccc1O | inactive
30 | CCCCC(CC)COC(=O)c1ccc(N(C)C)cc1 (stereo unspecified) | inactive
31 | CCC(Cc1c(I)cc(I)c(N)c1I)C(=O)O (stereo unspecified) | inactive
